Experimental data as given in PubChem BioAssay (NCATS).
Records with an inconclusive call do not appear. Where a call stands in place of a potency, no number is given. The source made the active and inactive calls. Calls follow the shape of the dose curve; as a rule, active = well fitted curve in the direction sought with a large enough effect; inconclusive = small, poorly fitted or top-dose-only effect, or another doubt; inactive = no such curve, though single readings can be large; an effect the other way counts as inactive or inconclusive.

assay: qHTS of pediatric cancer cell lines to identify multiple opportunities for drug repurposing: Confirmatory screen for U-2 OS cells (AID 1347122); details: U-2 OS osteosarcoma cell viability; series mostly up to 45.9 µM; also: nearly all actives have a fitted effect of over 65% in size
Procedure, shortened: (§1)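 Viability after 48 h compound treatment at 37C, 500-1,000 cells/well, read as ATP luminescence with CellTiter-Glo. Primary screens used 11-point (MIPE, 0.78 nM-46 µM) or 8-point (NPC, 0.59 nM-46 µM) final concentrations; follow-up screens used 11-point dilutions.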
Potency is read from the fitted curve at half-maximal effect.

Compound | Potency
CN(C)C(=S)SSC(=S)N(C)C | 3.69 µM (active)
COc1ccc(C(=O)N2CCCC2=O)cc1 | inactive
CCc1ccc(C2CCNCC2)cc1 | inactive
COc1ccc2c(C(=O)c3ccc(Cl)cc3)c(C)n(CC(=O)O)c2c1 | inactive
CCCCCCCCCCCC[N+](C)(C)CCOc1ccccc1 | 13.1 µM (active)
Cc1ccc([N+](=O)[O-])[c]2c1[O][Hg]2 | 9.27 µM (active)
CCCCCCCCC(=O)NCc1ccc(O)c(OC)c1 | inactive
CC1Sc2c(C(=O)O)c(=O)c3cc(F)c(N4CCNCC4)cc3n21 (configuration not stated) | inactive
CN1[C@@H]2CC[C@H]1CC(OC(=O)c1cc(Cl)cc(Cl)c1)C2 (some centres not stated) | inactive
COC(=O)C1=CCCN(C)C1 | inactive
C[C@@H]1C[C@@H]([C@H](O)CC2CC(=O)NC(=O)C2)C(=O)[C@@H](C)C1 | 3.29 µM (active)
O=C(O)Cc1ccccc1 | inactive

assay: qHTS of pediatric cancer cell lines to identify multiple opportunities for drug repurposing: Confirmatory screen for Rh18 cells (AID 1347125); details: Rh18 rhabdomyosarcoma cells, viability; series mostly up to 45.9 µM; also: nearly all actives have a fitted effect of over 55% in size
Procedure, shortened: as §1

Compound | Potency
CC[n+]1c(-c2ccccc2)c2cc(N)ccc2c2ccc(N)cc21 | 4.14 µM (active)
CN(C)C(=S)SSC(=S)N(C)C | 0.585 µM (active)
C[C@@H]1O[C@@H](O[C@@H]2C=C3CC[C@@H]4[C@H](CC[C@]5(C)[C@@H](c6ccc(=O)oc6)CC[C@]45O)[C@@]3(C)CC2)[C@H](O)[C@H](O)[C@H]1O | 6.57 µM (active)
CCc1ccc(C2CCNCC2)cc1 | inactive
COc1ccc2c(C(=O)c3ccc(Cl)cc3)c(C)n(CC(=O)O)c2c1 | inactive
CCCCCCCCCCCC[N+](C)(C)CCOc1ccccc1 | 20.8 µM (active)
Cc1ccc([N+](=O)[O-])[c]2c1[O][Hg]2 | 5.22 µM (active)
CCCCCCCCC(=O)NCc1ccc(O)c(OC)c1 | inactive
ClC1=C(Cl)C2(Cl)C(CBr)CC1(Cl)C2(Cl)Cl (configuration not stated) | inactive
CC1Sc2c(C(=O)O)c(=O)c3cc(F)c(N4CCNCC4)cc3n21 (configuration not stated) | inactive
CN1[C@@H]2CC[C@H]1CC(OC(=O)c1cc(Cl)cc(Cl)c1)C2 (some centres not stated) | inactive
COC(=O)C1=CCCN(C)C1 | inactive

assay: qHTS of pediatric cancer cell lines to identify multiple opportunities for drug repurposing: Confirmatory screen for Rh30 cells (AID 1347126); details: Rh30 rhabdomyosarcoma cell viability; series mostly up to 45.9 µM; also: nearly all actives have a fitted effect of over 55% in size
Procedure, shortened: as §1

Compound | Potency
CC[n+]1c(-c2ccccc2)c2cc(N)ccc2c2ccc(N)cc21 | 2.61 µM (active)
CCc1ccc(C2CCNCC2)cc1 | inactive
CCCCCCCCCCCC[N+](C)(C)CCOc1ccccc1 | 16.5 µM (active)
CCCCCCCCC(=O)NCc1ccc(O)c(OC)c1 | inactive
ClC1=C(Cl)C2(Cl)C(CBr)CC1(Cl)C2(Cl)Cl (configuration not stated) | inactive
CN1[C@@H]2CC[C@H]1CC(OC(=O)c1cc(Cl)cc(Cl)c1)C2 (some centres not stated) | inactive
COC(=O)C1=CCCN(C)C1 | inactive
C[C@@H]1C[C@@H]([C@H](O)CC2CC(=O)NC(=O)C2)C(=O)[C@@H](C)C1 | 0.737 µM (active)

assay: qHTS of pediatric cancer cell lines to identify multiple opportunities for drug repurposing: Confirmatory screen for Saos-2 cells (AID 1347127); details: Saos-2 osteosarcoma cell viability; series mostly up to 45.9 µM; also: nearly all actives have a fitted effect of over 60% in size
Procedure, shortened: as §1

Compound | Potency
CC[n+]1c(-c2ccccc2)c2cc(N)ccc2c2ccc(N)cc21 | 16.5 µM (active)
CN(C)C(=S)SSC(=S)N(C)C | 10.4 µM (active)
C[C@@H]1O[C@@H](O[C@@H]2C=C3CC[C@@H]4[C@H](CC[C@]5(C)[C@@H](c6ccc(=O)oc6)CC[C@]45O)[C@@]3(C)CC2)[C@H](O)[C@H](O)[C@H]1O | 0.185 µM (active)
COc1ccc(C(=O)N2CCCC2=O)cc1 | inactive
CCc1ccc(C2CCNCC2)cc1 | inactive
COc1ccc2c(C(=O)c3ccc(Cl)cc3)c(C)n(CC(=O)O)c2c1 | inactive
CCCCCCCCCCCC[N+](C)(C)CCOc1ccccc1 | 14.7 µM (active)
Cc1ccc([N+](=O)[O-])[c]2c1[O][Hg]2 | 1.04 µM (active)
CCCCCCCCC(=O)NCc1ccc(O)c(OC)c1 | inactive
ClC1=C(Cl)C2(Cl)C(CBr)CC1(Cl)C2(Cl)Cl (configuration not stated) | inactive
CN1[C@@H]2CC[C@H]1CC(OC(=O)c1cc(Cl)cc(Cl)c1)C2 (some centres not stated) | inactive

assay: qHTS of pediatric cancer cell lines to identify multiple opportunities for drug repurposing: Confirmatory screen for OHS-50 cells (AID 1347128); details: OHS-50 osteosarcoma cells viability; series mostly up to 45.9 µM;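 also: compound exposure lasted 48 h at 37 degrees C; nearly all actives have a fitted effect of over 55% in size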
Procedure, shortened: as §1

Compound | Potency
CC[n+]1c(-c2ccccc2)c2cc(N)ccc2c2ccc(N)cc21 | 1.17 µM (active)
CCc1ccc(C2CCNCC2)cc1 | inactive
COc1ccc2c(C(=O)c3ccc(Cl)cc3)c(C)n(CC(=O)O)c2c1 | inactive
CCCCCCCCCCCC[N+](C)(C)CCOc1ccccc1 | 20.8 µM (active)
Cc1ccc([N+](=O)[O-])[c]2c1[O][Hg]2 | 2.61 µM (active)
CCCCCCCCC(=O)NCc1ccc(O)c(OC)c1 | inactive
ClC1=C(Cl)C2(Cl)C(CBr)CC1(Cl)C2(Cl)Cl (configuration not stated) | inactive
CC1Sc2c(C(=O)O)c(=O)c3cc(F)c(N4CCNCC4)cc3n21 (configuration not stated) | inactive
CN1[C@@H]2CC[C@H]1CC(OC(=O)c1cc(Cl)cc(Cl)c1)C2 (some centres not stated) | inactive
COC(=O)C1=CCCN(C)C1 | inactive
C[C@@H]1C[C@@H]([C@H](O)CC2CC(=O)NC(=O)C2)C(=O)[C@@H](C)C1 | 0.928 µM (active)

assay: qHTS of pediatric cancer cell lines to identify multiple opportunities for drug repurposing: Confirmatory screen for SK-N-SH cells (AID 1347129); details: SK-N-SH neuroblastoma cell viability; series mostly up to 46.1 µM;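 also: cells exposed to compound for 48 h before viability read; nearly all actives have a fitted effect of over 60% in size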
Procedure, shortened: as §1

Compound | Potency
CC[n+]1c(-c2ccccc2)c2cc(N)ccc2c2ccc(N)cc21 | inactive
CN(C)C(=S)SSC(=S)N(C)C | 11.8 µM (active)
C[C@@H]1O[C@@H](O[C@@H]2C=C3CC[C@@H]4[C@H](CC[C@]5(C)[C@@H](c6ccc(=O)oc6)CC[C@]45O)[C@@]3(C)CC2)[C@H](O)[C@H](O)[C@H]1O | 0.0264 µM (active)
COc1ccc(C(=O)N2CCCC2=O)cc1 | inactive
CCc1ccc(C2CCNCC2)cc1 | inactive
COc1ccc2c(C(=O)c3ccc(Cl)cc3)c(C)n(CC(=O)O)c2c1 | inactive
CCCCCCCCCCCC[N+](C)(C)CCOc1ccccc1 | 20.9 µM (active)
Cc1ccc([N+](=O)[O-])[c]2c1[O][Hg]2 | 3.72 µM (active)
CCCCCCCCC(=O)NCc1ccc(O)c(OC)c1 | inactive
ClC1=C(Cl)C2(Cl)C(CBr)CC1(Cl)C2(Cl)Cl (configuration not stated) | inactive
CC1Sc2c(C(=O)O)c(=O)c3cc(F)c(N4CCNCC4)cc3n21 (configuration not stated) | inactive
COC(=O)C1=CCCN(C)C1 | inactive
O=C(O)Cc1ccccc1 | inactive
